# Screens from PubChem BioAssay.
# Most compounds without a hit are left out; they make up all but 2.9% or so of the library.
# Nrf2 activator: Nrf2 pathway activation; AREc32 ARE-luciferase reporter (MCF7-derived line), luminescence, 24 h; Potency, µM (doses to about 46.1 µM), inactives show at the top dose activation, hits mostly activators; 410,000 compounds, 0.31% hits; AID 624171; note: % of control where 0% means no effect; nearly all actives have a fitted effect of over 65% in size
#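 Reporter line AREc32 (ARE-Fluc), seeded overnight in OPTI-MEM with 5% FBS; compound pin-transferred, 24 hr at 37 deg C, 5% CO2; luminescent read-out.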
# Nrf2 block: inhibitors of Nrf2 signaling | AID 504444 | 360,000 compounds, 2.1% hits | A549 ARE-Fluc reporter, luciferase luminescence, 18-24 h | Potency, µM (highest dose often 46 µM), for inactives: at the highest dose activity change, negative = inhibition, usual class: inhibitors; note: % is set by controls: 0 for no effect and ±100 for the full control effect; nearly all actives have a fitted effect of over 60% in size
#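 Two sequential reads on A549 ARE_Fluc cells exposed to compound for 18-24 h: a CellTiter-Fluor fluorescence read for viability, then a luciferase luminescence read for Nrf2/ARE activity.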
# S2 tox: reduces viability in counter-screen for ATXN expression inhibitors | S2 cells (HEK-293 line with an ATXN2-luciferase reporter) viability, CellTiter-Fluor protease fluorescence, 24 h | Potency, µM (doses to about 56.7 µM), actives largely listed as cytotoxic | 400,000 compounds, 0.49% hits; note: nearly all actives have a fitted effect of over 40% in size
# ATXN2 expr inh: inhibitors of ATXN2 expression; HEK-293 ATXN2-luciferase reporter, luminescence, 24 h; Potency, µM (doses to about 57 µM), for inactives: at the highest dose activity change, negative = inhibition, most hits filed as inhibitors; 360,000 compounds, 0.72% hits; AID 1745845; note: % is set by controls: 0 for no effect and ±100 for the full control effect; nearly all actives have a fitted effect of over 55% in size
#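 qHTS (up to 57 uM final) was run with 24 h compound exposure of reporter cells at 37 °C. Each well was multiplexed: SteadyGlo luminescence measured ATXN2-luciferase expression after a fluorogenic Gly-Phe-AFC viability readout (25 uM final).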
# A549 tox: A549 cytotoxicity, counter-screen for Nrf2 inhibitors. A549 ARE-Fluc cells, CellTiter-Fluor viability, 18-24 h. Potency, µM (top dose mostly 46 µM), without a hit: at the top dose activity change, negative = cytotoxicity, usual class: inhibitors. 390,000 compounds, 0.16% hits; note: % is set by controls: 0 for no effect and ±100 for the full control effect
#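 A549 ARE_Fluc cells in 5% FBS OPTI-MEM were exposed to compounds in concentration-response for 18-24 h at 37 deg C. Viability was read by CellTiter-Fluor fluorescence (Ex 405/Em 525) after 30 min, before the luciferase read.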
# * marks the source's active call; other numbers are inactive results; i = inactive; ? = inconclusive; nt = no result given; ! = not confirmed by another sample; [ ] = remark or other dose. Calls come from the whole dose curve; as a rule, active = well fitted curve in the direction sought with a large enough effect; inconclusive = small, poorly fitted or top-dose-only effect, or another doubt; inactive = no such curve, though single readings can be large; an effect the other way counts as inactive or inconclusive. Potency is the fitted concentration of half-maximal effect.
SMILES,Nrf2 activator,Nrf2 block,S2 tox,ATXN2 expr inh,A549 tox
CCc1ccc(S(=O)(=O)c2nnn(-c3ccc(F)cc3)c2N)cc1,-1%,13µM*,nt,nt,-4%
CCc1ccccc1NC(=S)NCCSc1ccc(Cl)cc1,0%,23µM*,i,-18%,?
CCOc1ccc(NS(=O)(=O)c2ccc(NC(=O)c3ccccn3)cc2)cc1,-1%,15µM*,i,-7%,-11%
Cc1cccc(OCC(=O)Nc2ccncc2)c1C,0%,7.3µM*,?,-5%,-7%
O=S1(=O)N=C(Oc2ccccc2-c2ccccc2)c2ccccc21,nt,7%,nt,nt,-5%
Cc1ccc(NC(=O)Nc2cccs2)c(C)c1,3%,?,nt,nt,-6%
COc1cc2cc(C(=O)N3CCOCC3)cc(-c3ccc(C)cc3)c2cc1OC,0%,18µM*,i,-11%,?
COc1ccc(-c2noc(N3CCC(C(=O)NC(C)c4ccccc4)CC3)n2)cc1 (configuration not stated),0%,23µM*,?,-27%,-20%
O=C(CCCc1nc(-c2ccc(Cl)cc2)no1)Nc1cccnc1,-1%,10µM*,i,-23%,nt
CC[N+](CC)(CC)CCOc1ccc(/C=C/c2ccccc2)cc1,-1%,15µM*,?,18µM*!,-9%
COC(=O)C1=C[C@@H](C(=O)OC)C2C3=C(C(=O)[C@]2(CC(C)C)NC(=O)c2ccccc2)[C@H](C)n2c(=O)n(C)c(=O)n2[C@@H]3C1 (some centres not stated),nt,6%,nt,nt,1%
Cc1ccc(C)c(N2CCN(C(=O)c3ccc(Cn4c(=O)[nH]c5ccccc5c4=O)cc3)CC2)c1,-1%,7.3µM*,i,-27%,-22%
COc1ccccc1-n1cnc2cc(NCc3ccccc3O)ccc21,0%,4%,i,7%,-2%
CC1(c2ccccc2)OC(C(=O)O)=CC1=O (configuration not stated),nt,nt,i,3%,nt
Cc1cnc(C)c(-c2cccc3c2OC(CNC(=O)/C=C/c2ccc(F)c(F)c2)C3)n1 (configuration not stated),nt,nt,i,nt,nt
O=c1n(Cc2cccc(F)c2)c2ccccc2c2nc(-c3ccccc3)nn12,0%,-5%,nt,nt,-3%
Cc1nc2ccccc2n1CCc1nc2c3ccccc3nc(SCc3ccc(F)cc3)n2n1,0%,nt,i,13%,0%
CN1CCN(CCCNC(=O)c2ccc(/C=C3\Oc4ccccc4N(Cc4ccccc4F)C3=O)cc2)CC1,4%,-7%,20µM*,nt,0%
Cc1c(CN2CCOc3c(O)cc(-c4nc5ccccc5s4)cc3C2)cnn1C,nt,nt,i,nt,nt
CC(=O)N1CCc2cc(S(=O)(=O)C(C)CC(=O)Nc3ccc(OC(F)(F)F)cc3)ccc21 (configuration not stated),-1%,12µM*,i,0%,-8%
CCN1/C(=C2\SC(=S)N(Cc3ccccc3)C2=O)Sc2ccccc21,2%,1%,i,-25%,4%
Cc1ccccc1-c1cc(C(=O)Nc2sc(C(=O)OC(C)C)c(C)c2C#N)c2ccccc2n1,2%,2.6µM*,?,?,7.3µM*
Cc1noc2ncnc(N3CCN(c4ccc(F)cc4)CC3)c12,0%,7.3µM*,i,nt,-6%
O=C(NCCCc1cnc[nH]1)NCCCN(Cc1ccc(Cl)cc1)c1ccc(Br)cn1,nt,?,nt,nt,15%
O=C(OCc1cn([C@@H]2CN(CC3CCCCC3)[C@@H](c3ccccc3)C[C@H]2O)nn1)c1ccccc1,-1%,nt,25µM*,?,nt
COc1ccc(OC)c(CCNC(=O)c2cc3c(-c4ccccc4F)nn(C)c3s2)c1,0%,21µM*,?,25µM*,-2%
CN1CCCN(C(=O)[C@@H]2C[C@@H](Sc3nc4ccccc4[nH]3)CN2Cc2ccc(-c3ccccc3)cc2)CC1,nt,nt,i,nt,nt
CC12CCC3C(CCC4CC(O)CCC43C)C1CC(O)C2 (configuration not stated),0%,-4%,i,-9%,12%
NC(=O)c1sc2nc3c(c(-c4ccco4)c2c1N)CCC3,-1%,5.8µM*,i,51%,5%
CCCCN(CCCC)S(=O)(=O)c1ccc(C(=O)Nc2nnc(CSC)o2)cc1,0%,7.3µM*,i,?,-24%
